Assay results taken from PubChem BioAssay AID1159580 (chemical genetic matrix, 2015).
Where “and” joins values, the source holds several entries; their conditions need not be identical. Equal values may be shown once. Among all 5,500 compounds or so, about 2,000 (36%) were called active. Inconclusive results (about 18%) are left out. Cut-off read from the data, not from the text of the source: active = normalized growth mostly below about 0.91 (no sharp cut-off); inconclusive = no clear call, values can overlap the other calls; inactive = mostly above about 0.92. This is one part of the list.

Assay: chemical genetic growth profiling, strain panel (AID 1159580);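 note: tested at 20 µM; growth read once vehicle control cultures reached saturation at 30 °C; 1 = growth at the plate median or of vehicle wells; lower values mean less growth of the strain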
Conditions: S. cerevisiae deletion strains, growth OD

Measured: normalized growth

O=c1n(CCCN2CCN(c3cccc(Cl)c3)CC2)nc2ccccn12
inactive: locus YAL013W, strain DEP1, active compounds read low 0.995 | locus YAL021C, strain ccr4, active compounds read low 0.939 | locus YAL026C, strain drs2, active compounds read low 0.987 | locus YAL030W, strain snc1, active compounds read low 0.988 | locus YAL040C, strain CLN3, active compounds read low 0.987 | locus YBL061C, strain skt5, active compounds read low 0.983 | locus YBR009C, strain hhf1, active compounds read low 0.983 | locus YBR021W, strain FUR4, active compounds read low 0.998 | locus YBR023C, strain chs3, active compounds read low 0.981 | locus YBR171W, strain sec66, active compounds read low 0.979 | locus YBR229C, strain ROT2, active compounds read low 0.951 | locus YBR231C, strain swc5, active compounds read low 0.981 | locus YBR279W, strain paf1, active compounds read low 0.985 | locus YCL011C, strain gbp2, active compounds read low 0.976 | locus YCL016C, strain dcc1, active compounds read low 0.982 | locus YCL029C, strain bik1, active compounds read low 0.987 | locus YCL061C, strain MRC1 (second series), active compounds read low 0.998 | locus YCL061C, strain MRC1, active compounds read low 0.984 | locus YCL069W, strain vba3, active compounds read low 0.975 | locus YCR088W, strain abp1, active compounds read low 0.978 | locus YDL005C, strain med2, active compounds read low 0.965 | locus YDL035C, strain GPR1, active compounds read low 0.984 | locus YDL040C, strain nat1, active compounds read low 0.979 | locus YDL074C, strain BRE1, active compounds read low 0.941 | locus YDL101C, strain DUN1, active compounds read low 0.97 | locus YDL134C, strain PPH21, active compounds read low 1 | locus YDL185W, strain tfp1, active compounds read low 0.982 | locus YDL192W, strain arf1, active compounds read low 0.986 | locus YDR001C, strain nth1, active compounds read low 0.986 | locus YDR069C, strain doa4, active compounds read low 0.966 | locus YDR101C, strain arx1, active compounds read low 0.97 | locus YDR137W, strain rgp1, active compounds read low 0.94 | locus YDR150W, strain NUM1, active compounds read low 0.992 | locus YDR159W, strain sac3, active compounds read low 0.956 | locus YDR162C, strain NBP2, active compounds read low 0.991 | locus YDR195W, strain ref2 0.977 | locus YDR297W, strain sur2, active compounds read low 0.98 | locus YDR318W, strain mcm21, active compounds read low 0.998 | locus YDR334W, strain swr1, active compounds read low 0.964 | locus YDR335W, strain msn5, active compounds read low 0.984 | locus YDR363W, strain ESC2, active compounds read low 0.998 | locus YDR388W, active compounds read low 0.989 | locus YDR392W, strain spt3, active compounds read low 0.95 | locus YDR502C, strain sam2, active compounds read low 0.989 | locus YEL003W, strain gim4, active compounds read low 0.986 | locus YEL037C, strain rad23, active compounds read low 0.964 | locus YEL061C, strain CIN8 (second series), active compounds read low 0.975 | locus YEL061C, strain CIN8, active compounds read low 0.986 | locus YER002W, strain NOP16, active compounds read low 1 | locus YER015W, strain faa2, active compounds read low 0.978 | locus YER016W, strain bim1, active compounds read low 0.987 | locus YER110C, active compounds read low 0.984 | locus YER111C, strain swi4, active compounds read low 0.971 | locus YER155C, strain BEM2 (second series), active compounds read low 0.948 | locus YER155C, strain BEM2, active compounds read low 0.994 | locus YER167W, strain BCK2, active compounds read low 1 | locus YFR010W, strain ubp6, active compounds read low 0.975 | locus YGL078C, strain dbp3, active compounds read low 0.999 | locus YGL086W, strain mad1, active compounds read low 0.976 | locus YGL167C, strain pmr1, active compounds read low 0.976 | locus YGL173C, strain kem1, active compounds read low 0.973 | locus YGL227W, strain vid30, active compounds read low 0.985 | locus YGL240W, strain doc1, active compounds read low 0.98 | locus YGL248W, strain PDE1, active compounds read low 0.964 | locus YGL253W, strain hxk2, active compounds read low 0.999 | locus YGR078C, strain PAC10, active compounds read low 0.99 | locus YGR135W, strain pre9, active compounds read low 1.03 | locus YGR229C, strain SMI1, active compounds read low 1.01 | locus YGR252W, strain gcn5, active compounds read low 0.993 | locus YHR013C, strain ard1, active compounds read low 0.854 | locus YHR027C, strain rpn1, active compounds read low 0.978 | locus YHR030C, strain SLT2, active compounds read low 1 and 0.995 | locus YHR079C, strain IRE1 (second series), active compounds read low 0.998 | locus YHR079C, strain IRE1, active compounds read low 1 | locus YHR094C, strain hxt1, active compounds read low 0.99 | locus YHR129C, strain ARP1, active compounds read low 0.994 | locus YHR142W, strain chs7, active compounds read low 0.985 | locus YHR200W, strain rpn10, active compounds read low 0.997 | locus YIL066C, strain RNR3, active compounds read low 0.955 | locus YIL073C, strain SPO22, active compounds read low 1.13 | locus YIL125W, strain kgd1, active compounds read low 0.988 | locus YIR030C, strain dcg1, active compounds read low 0.987 | locus YJL092W, strain hpr5, active compounds read low 0.97 | locus YJL095W, strain BCK1 (second series), active compounds read low 0.987 | locus YJL095W, strain BCK1, active compounds read low 0.898 and 1 | locus YJL115W, strain asf1, active compounds read low 0.978 | locus YJL129C, strain trk1, active compounds read low 0.946 | locus YJL134W, strain LCB3, active compounds read low 0.992 | locus YJL154C, strain vps35, active compounds read low 0.975 | locus YJL164C, strain tpk1, active compounds read low 0.984 | locus YJL166W, strain qcr8, active compounds read low 0.969 | locus YJL168C, strain set2, active compounds read low 0.993 | locus YJL187C, strain SWE1 (second series), active compounds read low 0.932 | locus YJL187C, strain SWE1, active compounds read low 0.979 | locus YJR043C, strain POL32, active compounds read low 0.936
